Data from ChEMBL document CHEMBL4513216, “Probing the Open Global Health Chemical Diversity Library for Multistage-Active Starting Points for Next-Generation Antimalarials” (ACS Infect Dis, 2020).
The campaign covered roughly 68,000 compounds. About 2,700 (4%) showed an effect of 50% or more. Many of the other results were omitted from the sample, so strong results are more common in it than they were.

test system: Plasmodium berghei; experiment: Screen against P. berghei liver stage (PbLuc), transformed with Luciferase, at 2uM; type: functional, HepG2; details: tested at 2 uM

| Compound | INHIBITION |
| --- | --- |
| Cc1cc(C(=O)Nc2n[nH]c(C3CC3)n2)c2c(C)noc2n1 | -54.55% |
| Cn1ccc2c(ccn2CC(=O)Nc2ccc(Br)cc2)c1=O | 0.5% |
| CCOc1ccccc1C(CC(=O)Nc1nc(C)cs1)NC(C)=O (centres undefined) | 67.59% |
| O=C1CSC(c2ccc(O)cc2)c2sccc2N1 (centres undefined) | 17.94% |
| Cc1nc(CNCc2c(C)nn(C)c2N2CCOCC2)cs1 | -14.3% |
| CCN1CCN(c2ccc(CNC(=O)c3cc(C)on3)cn2)CC1 | 23.24% |
| O=C(Nc1nncs1)NC1CCCc2c1cnn2CCO (centres undefined) | 8.27% |
| Cc1cnn(CC2CCCN2Cc2ncc(-c3ccc(F)cc3)o2)c1 (centres undefined) | 10.52% |
| COCc1noc(CN2CC(Cc3ccccc3)CC2=O)n1 (centres undefined) | 14.12% |
| N#Cc1ccc(N2CCN(c3cnccn3)CC2)c(C(F)(F)F)c1 | -22.24% |
| CCc1nsc(N2CCN(C(=O)COc3ccccc3)CC2)n1 | 61.82% |
| Cc1noc(C)c1-c1cncc(C2CCCN2Cc2c[nH]cn2)n1 (centres undefined) | 28.23% |
| CCCOc1cc(C)ccc1NC(=O)NCCC(=O)N(C)C | -36.17% |
| CC(C)(C)CC(NC(=O)N1CCC(C(N)=O)CC1)C(F)(F)F (centres undefined) | 4.34% |
| CCNC(c1ccc(C(C)C)cc1)c1cccnc1 (centres undefined) | 58.05% |
| COc1cc2c(cc1-c1nc3c(cnn3C(C)C)[nH]1)OCO2 | 60.13% |
| CC(C)NC(=O)N1C[C@@H](F)[C@@H](OCc2nc3ccccc3o2)C1 | 16.47% |
| COc1nccc(C(F)(F)F)c1C(=O)O | -16.59% |
| Cc1ccc(C(=O)N2CCC(Oc3cccc(C)c3C)CC2)c(=O)[nH]1 | 7.64% |
| CCn1cnnc1C1CCN(C(=O)c2c(C)oc(C)c2C)CC1 | -11.32% |
| FC(F)(F)c1n[nH]c2c1CN(Cc1cn3ccccc3n1)CC2 | -7.14% |
| CN1CCN(Cc2cn3c(n2)CNCC3)CC1 | 33.11% |
| Cc1n[nH]c(CN2CCN(c3ncnc4scc(C)c34)CC2)c1Cl | 74.18% |
| Cc1cccc2nc(CN3CCCC3Cn3cccn3)cn12 (centres undefined) | 19.71% |
| Cn1ccc(NC(=O)Cc2cccc(F)c2)n1 | 19.89% |
| C=C/C=c1\c(=C/C)oc2c(NCc3ccccc3)nc(C)nc12 | 51.36% |

| Compound | INHIBITION |
| --- | --- |
| Cc1nc2c(c(NCC(c3cccnc3)N3CCOCC3)n1)CCNC2 (centres undefined) | -10.09% |
| CC(C)n1cnnc1C1CCCN(S(=O)(=O)CCCF)C1 (centres undefined) | -33.29% |
| CC(C)CN1CCc2[nH]cnc2C12CCN(C(=O)c1cccnc1)CC2 | 0.3% |
| COc1cc(CN2CCC3(CC2)[C@H](O)C[C@@H]3OCCO)ccc1F | -6.64% |
| C=C/C=c1\c(=C/C)oc2c(NCc3ccccc3)ncnc12 | 24.34% |
| COC(=O)CC(NC(=O)c1ccccc1OC)c1cccs1 (centres undefined) | 53.58% |
| COCCN1C[C@H]2CN(C(=O)NCc3ccccc3)CCN2C1=O | 14.21% |
| CCOCCCNC(=O)C1(C)CCC(=O)N1Cc1ccccc1F (centres undefined) | 15.96% |
| CC(C)C(=O)N1CCC2(CC1)NC(=O)[C@H]1CN(Cc3cccnc3)C[C@H]12 | 37.54% |
| CN(C)C(=O)N1CC[C@@H](O)[C@@H]1Cc1cnn(C)c1 | 12.88% |
| Cc1nc(-c2cc(F)c3c(c2)CC(CN)O3)c[nH]1 (centres undefined) | 33.9% |
| CNc1cc(C)nc(C2COCCN2Cc2csc(C)n2)n1 (centres undefined) | 52.03% |
| COc1ccccc1-c1cc(NC(=O)CCS(=O)(=O)C2CCCC2)[nH]n1 | -43.66% |
| O=C(c1ccc(S(=O)(=O)NC2CCC2)cc1)N1CC[C@H]2CNC[C@H]21 | -13.8% |
| O=C(NCC1(c2cccs2)CCCCC1)N1CCOC(CO)C1 (centres undefined) | -46.5% |
| COC1CCN(c2ccc(NC(=O)C3CC3)cc2C(F)(F)F)CC1 | -1.71% |
| CC(=O)c1cccc(NS(=O)(=O)c2cc(C)c(C(=O)O)s2)c1 | -18.41% |
| CNC(=O)c1cccnc1NCc1ccc(-n2cccn2)cc1 | -6.98% |
| CC1CCc2nc(O)c(C(=O)NCCN(C)C)cc2C1 (centres undefined) | 27.24% |
| Cn1c(C(F)(F)F)nn(CCNC(=O)Nc2ccccc2Cl)c1=O | 64.74% |
| O=C(C1CCS(=O)(=O)CC1)N1CCC(Cc2ccc(F)cc2)CC1 | 9.75% |
| CC(C)NC(=O)[C@@H]1C[C@H]2OCC[C@H]2N(Cc2ccc3ccccc3n2)C1 | 9.69% |
| Cc1nc(N2C[C@@H](CN3CCCCC3)[C@@H](CO)C2)c2sccc2n1 | -38.35% |
| O=C(c1ccc2c(c1)OCO2)N1CCCC(n2ccnc2)C1 (centres undefined) | -0.05% |
| Cc1nc(C)c(CNC(=O)N2CCc3ccccc3C2CO)s1 (centres undefined) | 5.98% |
| Cc1cc(-c2ccc(C(C)N3CCCCC3)cc2)cnc1N (centres undefined) | 69.99% |

| Compound | INHIBITION |
| --- | --- |
| CCc1ccc(NC(=O)N2C[C@@H]3C[C@H](C(=O)NC4CCC4)[C@H](C2)O3)cc1 | 25.08% |
| CCOc1ncnc2c1CCN(S(=O)(=O)CC)CC2 | 8.41% |
| CCc1cnc(CN(C)C2CCN(CCc3ccccn3)C2)o1 (centres undefined) | -3.88% |
| Fc1cc(Cl)cnc1N1CCCC(c2nccn2Cc2ccccn2)C1 (centres undefined) | 3.97% |
| CCc1ccc(CN2CCCn3c(nc(Cn4ccnc4)cc3=O)C2)o1 | 54.56% |
| c1ccc(CN2Cc3[nH]nc(COCC4CC4)c3C2)nc1 | 28.5% |
| CCN(C)C[C@@H]1CN(S(=O)(=O)c2ccc(C#N)cc2)C[C@@H]1CO | 14.82% |
| Cc1ccc(F)cc1NC(=O)NCC(C)N1CCOCC1 (centres undefined) | -0.54% |
| COc1ccccc1C(NC(=O)CN(C)C(C)C)c1noc(C)n1 (centres undefined) | 1.8% |
| CCc1cc(C(F)(F)F)n2nc(C3CCCN3C(=O)COC)cc2n1 (centres undefined) | 33.56% |
| Cc1cnn(CC2CN(Cc3nccn3CC(F)(F)F)CCO2)c1 (centres undefined) | 36.64% |
| CC(C)C(C)N(C(=O)c1cc2c([nH]c1=O)CCCC2=O)C1CC1 (centres undefined) | 72.49% |
| Cn1cnnc1C1CCN(C(=O)Cc2ccc3c(c2)OCCO3)CC1 | 5.14% |
| CN(Cc1ccc2c(c1)OCO2)C(=O)NCCc1cnn(C)c1 | -0.12% |
| O=C(COCC1CC1)N1CCCC(n2cncn2)C1 (centres undefined) | 62.46% |
| Cn1cc(C(=O)N2CC[C@@H]3[C@@H]2CCN3Cc2cccnc2)cn1 | -31.39% |
| Cn1c(=O)c2c(n3ncnc13)NC(=O)CC2c1ccc(F)cc1 (centres undefined) | 53.55% |
| COc1cc(Cl)ccc1CNC(=O)N1CCC(n2cncn2)CC1 | 70.27% |
| COc1ccc(CC(=O)N2CCC(c3nnc4n3CCC4)CC2)cc1F | -25.23% |
| FC(F)(F)c1ccc(-c2c[nH]c([C@@H]3COCCN3)n2)cc1 | 64.99% |
| Cc1nc(N2CCOCC2)nc2c1CCN(Cc1nccn1C)CC2 | 13.25% |
| O=C(CCc1ccccc1)C1CCCN(Cc2cncn2C2CC2)C1 (centres undefined) | 21.67% |
| COCCN(Cc1nc2c(cnn2C)c(=O)[nH]1)Cc1ccco1 | -16.42% |
| CC(NCc1cccnc1)c1cc2c(cc1Br)OCCO2 (centres undefined) | 52.83% |
| Fc1ccc(CN2CCO[C@H]3[C@H](OCc4ccncc4)CC[C@@H]32)cc1 | 4.54% |
| COc1cccc(SCCCn2cnc3c(N)ncnc32)c1 | 52.19% |

| Compound | INHIBITION |
| --- | --- |
| Cc1ccc(CNC(=O)CN2C=Nc3ccccc3S2(=O)=O)s1 | 3.86% |
| COC1CCN(C(=O)CCn2cccn2)CC1 | 26.61% |
| O=C1CN(C(=O)c2cc3ccc(Br)cc3[nH]2)CCN1 | 57% |
| COc1nc2ccn(CCc3cnccn3)c(=O)c2cc1C#N | -32.52% |
| Cc1cc(NC(=O)N(CCC#N)CCCN(C)C)ccc1F | -11.32% |
| O=C(c1ccc[nH]1)N1CCCC2(CCN(c3ccsc3)C2=O)C1 (centres undefined) | 26.92% |
| CC(C)N(C)Cc1cn2c(n1)CN(C(=O)Cc1ccccc1)CC2 | -47.56% |
| c1ccc(CN2CCc3nnc(CN4CCCCC4)n3CC2)nc1 | 2.71% |
| COCCC(=O)N1C[C@@H]2CC[C@H]1CN(C1Cc3ccccc3C1)C2 | 28.97% |
| CO[C@H]1CCN(Cc2cnn(C)c2)[C@@H]2CN(Cc3ccncc3)C[C@H]12 | -22.28% |
| O=C(NCC1CC1)[C@H]1C[C@H]2OCC[C@H]2N(Cc2ccsc2)C1 | -12.09% |
| Cc1nn(C)c(N2CCOCC2)c1CNCC1CCS(=O)(=O)C1 (centres undefined) | 5.17% |
| Cc1nc(CN(C)C2CCN(Cc3nc4ccccc4s3)C2)no1 (centres undefined) | -75.02% |
| O=C(O)c1cc(C2CC2)nc2c(Cl)cnn12 | 0.89% |
| Cc1cc(C(=O)N2CCc3c(ncn3CCc3ccccc3)C2)on1 | 50.59% |
| CCNc1ncc(C(=O)NCCc2csc(CSC)n2)cn1 | -45.11% |
| CCC1(CC)Cc2ccccc2-c2nc(CN(C)C)nc(O)c21 | 29.02% |
| Cc1cc(C(=O)N2CCCC2c2nc(O)cc(C(C)C)n2)on1 (centres undefined) | 12.21% |
| Cc1noc(C(C)C)c1C(=O)NCc1ccc(N(C)C)c(F)c1 | -9.17% |
| COc1ccccc1C1(C(=O)N2CCN(CC(C)O)CC2)CC1 (centres undefined) | 58.53% |
| O=C1C[C@H]2[C@@H](CCN2C(=O)Cc2ccsc2)N1Cc1cccnc1 | 52.91% |
| CC(C)Cc1nc(CN2CCOC(Cn3cccn3)C2)no1 (centres undefined) | -20.61% |
| CCOCC1CN(c2ccc(C)nn2)Cc2nn(CC)cc21 (centres undefined) | -3.19% |
| c1cnc(N2CCOCC3(CN(Cc4nccs4)CCO3)C2)nc1 (centres undefined) | 14.39% |
| OC1CCN(c2cnnc3ccccc23)CC1 | -1.81% |
| CCOc1ncccc1NC(=O)N1CCN(c2cccc(C)c2C)CC1 | 30.91% |
